{"source": "ChEMBL document CHEMBL2218924", "about": "“A broad activity screen in support of a chemogenomic map for kinase signalling research and drug discovery” (Biochem J, 2013)"}
{"target": "RAC-gamma serine/threonine-protein kinase (Homo sapiens) (UniProt Q9Y243)", "sequence (Q9Y243 whole entry)": "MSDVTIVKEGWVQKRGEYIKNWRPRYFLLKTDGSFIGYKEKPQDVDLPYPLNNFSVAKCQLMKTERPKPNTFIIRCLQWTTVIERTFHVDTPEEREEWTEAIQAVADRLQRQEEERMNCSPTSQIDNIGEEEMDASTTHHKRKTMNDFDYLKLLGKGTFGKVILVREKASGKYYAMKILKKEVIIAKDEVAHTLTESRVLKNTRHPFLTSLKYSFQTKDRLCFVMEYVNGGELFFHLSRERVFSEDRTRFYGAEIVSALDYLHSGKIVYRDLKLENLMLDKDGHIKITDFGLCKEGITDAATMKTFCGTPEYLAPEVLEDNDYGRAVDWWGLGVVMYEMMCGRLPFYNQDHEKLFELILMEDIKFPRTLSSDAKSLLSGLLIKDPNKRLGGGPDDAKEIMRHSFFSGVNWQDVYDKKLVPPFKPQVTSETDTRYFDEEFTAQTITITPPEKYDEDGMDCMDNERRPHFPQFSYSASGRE", "settings": "at 1 µM", "units": {"residual activity": "%"}}
{"smiles": "COc1ccc2c(c1)c(C1=C(c3c[nH]c4ccccc34)C(=O)NC1=O)cn2CCCN(C)C", "residual activity": 30}
{"smiles": "O=C(O)/C=C/c1cc(Br)c(Br)c(Br)c1Br", "residual activity": 105}
{"smiles": "CC(C)(C)c1nc2c3ccc(F)cc3c3c(=O)[nH]ccc3c2[nH]1", "residual activity": 60}
{"smiles": "O=C1Cc2c([nH]c3ccc([N+](=O)[O-])cc23)-c2ccccc2N1", "residual activity": 118}
{"smiles": "COc1cc2ncnc(Nc3cccc(Cl)c3)c2cc1OC", "residual activity": 112}
{"smiles": "CCN(CC)CCNC(=O)c1c(C)[nH]c(/C=C2\\C(=O)Nc3ccc(Cl)cc32)c1C", "residual activity": 79}
{"smiles": "COc1cc2nccc(Oc3ccc(NC(=S)NC(=O)c4ccccc4C)cc3)c2cc1OC", "residual activity": 94}
{"smiles": "CN(C)S(=O)(=O)c1ccc2c(c1)/C(=C/c1cc3c([nH]1)CCCC3)C(=O)N2", "residual activity": 92}
{"smiles": "O=C(CCCc1ccc(-c2ccccc2F)cc1)Nc1ccc(O)cc1", "residual activity": 109}
{"smiles": "Oc1cccc(-c2nc(N3CCOCC3)c3oc4ncccc4c3n2)c1", "residual activity": 95}
{"smiles": "O=C1NC(=O)C(c2c[nH]c3ccccc23)=C1c1c[nH]c2ccccc12", "residual activity": 100}
{"smiles": "CCCCc1c(-c2ccc(OC)cc2)[nH]c2nccnc12", "residual activity": 119}
{"smiles": "Cn1sc(=O)n(Cc2ccccc2)c1=O", "residual activity": 85}
{"smiles": "CC(C)(C)n1nc(Cc2cccc3ccccc23)c2c(N)ncnc21", "residual activity": 92}
{"smiles": "Nc1ncnc2c1c(-c1ccc(Oc3ccccc3)cc1)cn2C1CCCC1", "residual activity": 98}
{"smiles": "O=C1NC(=O)c2c1c1c3ccccc3[nH]c1n1cncc21", "residual activity": 84}
{"smiles": "NC(=O)Nc1sc(-c2ccc(F)cc2)cc1C(N)=O", "residual activity": 85}
{"smiles": "O=C1Nc2ccc(Cl)cc2/C1=C/c1cc(Cl)c(O)c(Cl)c1", "residual activity": 96}
{"smiles": "CCCC(=O)Oc1ccc2[nH]c(C(=O)c3cc4ccccc4[nH]3)cc2c1", "residual activity": 102}
{"target": "RAC-gamma serine/threonine-protein kinase (Homo sapiens) (UniProt Q9Y243)", "settings": "at 10 µM", "units": {"residual activity": "%"}}
{"smiles": "COc1ccc2c(c1)c(C1=C(c3c[nH]c4ccccc34)C(=O)NC1=O)cn2CCCN(C)C", "residual activity": 9}
{"smiles": "Nc1ncnc2c1cnn2-c1ccccc1", "residual activity": 73}
{"smiles": "NCCNc1ncc(C(N)=O)c(Nc2cccc(C(F)(F)F)c2)n1", "residual activity": 43}
{"smiles": "O=C(O)/C=C/c1cc(Br)c(Br)c(Br)c1Br", "residual activity": 61}
{"smiles": "CC(C)(C)c1nc2c3ccc(F)cc3c3c(=O)[nH]ccc3c2[nH]1", "residual activity": 63}
{"smiles": "CCN(CC)CCNC(=O)c1c(C)[nH]c(/C=C2\\C(=O)Nc3ccc(Cl)cc32)c1C", "residual activity": 33}
{"smiles": "COc1cc2nccc(Oc3ccc(NC(=S)NC(=O)c4ccccc4C)cc3)c2cc1OC", "residual activity": 72}
{"smiles": "CN(C)S(=O)(=O)c1ccc2c(c1)/C(=C/c1cc3c([nH]1)CCCC3)C(=O)N2", "residual activity": 88}
{"smiles": "O=C(CCCc1ccc(-c2ccccc2F)cc1)Nc1ccc(O)cc1", "residual activity": 87}
{"smiles": "Oc1cccc(-c2nc(N3CCOCC3)c3oc4ncccc4c3n2)c1", "residual activity": 95}
{"smiles": "O=C1NC(=O)C(c2c[nH]c3ccccc23)=C1c1c[nH]c2ccccc12", "residual activity": 36}
{"smiles": "N#C/C(=C\\c1ccc(O)c(O)c1)C(=O)NCc1ccccc1", "residual activity": 83}
{"smiles": "Nc1ncnc2[nH]nc(Nc3ccc(F)cc3)c12", "residual activity": 71}
{"smiles": "Cn1sc(=O)n(Cc2ccccc2)c1=O", "residual activity": 84}
{"smiles": "COc1cc2c(cc1OC)-c1n[nH]c(Nc3cccc(F)c3)c1C2", "residual activity": 109}
{"smiles": "CC(C)(C)n1nc(Cc2cccc3ccccc23)c2c(N)ncnc21", "residual activity": 44}
{"smiles": "Nc1ncnc2c1c(-c1ccc(Oc3ccccc3)cc1)cn2C1CCCC1", "residual activity": 71}
{"smiles": "O=C1NC(=O)c2c1c1c3ccccc3[nH]c1n1cncc21", "residual activity": 64}
{"smiles": "NC(=O)Nc1sc(-c2ccc(F)cc2)cc1C(N)=O", "residual activity": 55}
{"smiles": "O=C1Nc2ccc(Cl)cc2/C1=C/c1cc(Cl)c(O)c(Cl)c1", "residual activity": 80}
{"smiles": "CCCC(=O)Oc1ccc2[nH]c(C(=O)c3cc4ccccc4[nH]3)cc2c1", "residual activity": 103}
{"target": "Protein kinase C alpha type (Homo sapiens) (UniProt P17252)", "settings": "at 1 µM", "units": {"residual activity": "%"}}
{"smiles": "COc1ccc2c(c1)c(C1=C(c3c[nH]c4ccccc34)C(=O)NC1=O)cn2CCCN(C)C", "residual activity": -1}
{"smiles": "Nc1ncnc2c1cnn2-c1ccccc1", "residual activity": 97}
{"smiles": "c1ccc(-c2cnc(Nc3ccc(OCCN4CCCC4)cc3)s2)cc1", "residual activity": 101}
{"smiles": "NCCNc1ncc(C(N)=O)c(Nc2cccc(C(F)(F)F)c2)n1", "residual activity": 45}
{"smiles": "O=C(O)/C=C/c1cc(Br)c(Br)c(Br)c1Br", "residual activity": 105}
{"smiles": "CC(C)(C)c1nc2c3ccc(F)cc3c3c(=O)[nH]ccc3c2[nH]1", "residual activity": 65}
{"smiles": "O=C1Cc2c([nH]c3ccc([N+](=O)[O-])cc23)-c2ccccc2N1", "residual activity": 100}
{"smiles": "COc1cc2ncnc(Nc3cccc(Cl)c3)c2cc1OC", "residual activity": 103}
{"smiles": "COc1cc2nccc(Oc3ccc(NC(=S)NC(=O)c4ccccc4C)cc3)c2cc1OC", "residual activity": 99}
{"smiles": "O=C(CCCc1ccc(-c2ccccc2F)cc1)Nc1ccc(O)cc1", "residual activity": 106}
{"smiles": "O=C1NC(=O)C(c2c[nH]c3ccccc23)=C1c1c[nH]c2ccccc12", "residual activity": 26}
{"smiles": "Nc1ncnc2[nH]nc(Nc3ccc(F)cc3)c12", "residual activity": 108}
{"smiles": "Cn1c2ccccc2c2c3c(c4c5ccccc5n(CCC#N)c4c21)CNC3=O", "residual activity": 1}
{"smiles": "Cn1sc(=O)n(Cc2ccccc2)c1=O", "residual activity": 85}
{"smiles": "COc1cc2c(cc1OC)-c1n[nH]c(Nc3cccc(F)c3)c1C2", "residual activity": 104}
{"smiles": "CC(C)(C)n1nc(Cc2cccc3ccccc23)c2c(N)ncnc21", "residual activity": 93}
{"smiles": "Nc1ncnc2c1c(-c1ccc(Oc3ccccc3)cc1)cn2C1CCCC1", "residual activity": 102}
{"smiles": "O=C1NC(=O)c2c1c1c3ccccc3[nH]c1n1cncc21", "residual activity": 97}
{"smiles": "NC(=O)Nc1sc(-c2ccc(F)cc2)cc1C(N)=O", "residual activity": 91}
{"smiles": "CCCC(=O)Oc1ccc2[nH]c(C(=O)c3cc4ccccc4[nH]3)cc2c1", "residual activity": 106}
